The values that follow come from the supplement of paper PMC10338343.

± gives the standard deviation.

For the first test, the system named is MILI (PIWIL2) piRISC loaded with L1MC piRNA (26 nt). The experiment in a line: pre-steady-state target cleavage rate (min^-1); guide: L1MC piRNA 5'p-UAACUAAAUACUAUGCAAGCUGUAGG; MIWI and MILI are mouse PIWI proteins and EfPiwi is from a freshwater sponge; tags in brackets are library labels; higher = faster piRNA-guided slicing of the target. As to conditions: auxiliary factor: 500 nM mouse GTSF1. The method in brief:
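Sequencing of uncleaved targets, normalised to depth and to weakly complementary targets, was the readout of this Cleave-'n-Seq assay. A transcribed, DNA-blocked target RNA library (0.1 nM) was mixed with 1 nM active affinity-purified piRISC carrying one synthetic guide, with or without 500 nM GTSF1 partner protein, in HEPES–potassium acetate buffer at 33 °C for 0–8 or 0–960 min. Three trials were pooled, k3 was capped at 0.0001 min^-1, and a burst-and-steady-state fit gave the pre-steady-state cleavage rate.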
Turning to UCCUGGUACAGCUUGCAUAGUAUUUACGUUA, the “pre-steady-state target cleavage rate” value came out at 0.227 ± 0.039.

Turning to UCCUGGAACAGCUAGCAUAGUAUUAAGUUA, the “pre-steady-state target cleavage rate” value is 0.192 ± 0.015.

UCCUGGAUCACUUGCAUAGUAUUUAGUUA: the “pre-steady-state target cleavage rate” value was found to be 0.214 ± 0.018.

As to “UCCUGGUACAGCUUGCAUAGUAUUUAGUUC [g2:g24:cont:t1C]”, the “pre-steady-state target cleavage rate” value came out at 0.3 ± 0.016.

Take UCCUCACUACAGCUUGCAUAGUAUUUAGUUA: the “pre-steady-state target cleavage rate” value worked out at 0.259 ± 0.022.

For the sequence UCCUGGAUGAGCUUGCAUCGUAUUUAGUUA, the “pre-steady-state target cleavage rate” value worked out at 0.0594 ± 0.0092.

For the sequence UCCUACUACAGCUUGCAUAGUAUUUAGUUA, the “pre-steady-state target cleavage rate” value turned out to be 0.294 ± 0.02.

On to UCCUGGAUCAGGUUGCAUAGUAUUUAGUUA, for which the “pre-steady-state target cleavage rate” value turned out to be 0.182 ± 0.02.

Turning to UCCUGGAUCAGGCUUGCAUAGUAUUUAGUUA, the “pre-steady-state target cleavage rate” value was determined as 0.213 ± 0.017.

For the sequence UCCUCCUACAGCUUCGAUAGUAUUUAGUUA, the “pre-steady-state target cleavage rate” value was found to be 0.26 ± 0.017.

As for UCCUGGAUGUGCUUGCCUAGUAUUUAGUUA, the “pre-steady-state target cleavage rate” value worked out at 0.0942 ± 0.011.

Take UCCUCCUACAGCUAGCAUAGUAUUAAGUUA: the “pre-steady-state target cleavage rate” value came out at 0.205 ± 0.019.

As for UCCUGGUACAGCUUACAUAGUAUUUAGUUA, the “pre-steady-state target cleavage rate” value was 0.213 ± 0.02.

UCCUGGAUGACCUUGCAUAGUAUUUAGUUA: the “pre-steady-state target cleavage rate” value stood at 0.177 ± 0.023.

Regarding UCCUGGAUCAGCUUACAUAGUAUUUAGUUA, the “pre-steady-state target cleavage rate” value was found to be 0.249 ± 0.014.

UCCUCGUACAGCUUGCAUAGUAUUUAGUAA: the “pre-steady-state target cleavage rate” value came out at 0.24 ± 0.014.

For UCCUCCUACAGCUUGGAAAGUAUUUAGUUA, the “pre-steady-state target cleavage rate” value is 0.141 ± 0.014.

As to UCCUCCAAGAGCUUGCAUAGUAUUUAGUUA, the “pre-steady-state target cleavage rate” value turned out to be 0.276 ± 0.013.

In the case of UCCUCCUACAGCUUGCCAUAGUAUUUAGUUA, the “pre-steady-state target cleavage rate” value amounted to 0.173 ± 0.026.

UCCUGCAACAGCUUGCAUAGUAAUUAGUUA: the “pre-steady-state target cleavage rate” value turned out to be 0.34 ± 0.025.

Turning to UCCUGCUACCAGCUUGCAUAGUAUUUAGUUA, the “pre-steady-state target cleavage rate” value was 0.24 ± 0.019.

For UCCUGCUACAGCUUGCAUAGUAUCUUAGUUA, the “pre-steady-state target cleavage rate” value is 0.259 ± 0.027.

Consider UCCUCCUACAGCUUGCCUAGUAUUUAGUUA, for which the “pre-steady-state target cleavage rate” value came to 0.253 ± 0.022.

With UCCUGGUAGAGCUUGCAUAGUAUUUAGUAA, the “pre-steady-state target cleavage rate” value was 0.206 ± 0.013.

As to UCCUCCAUGAGCUUGCAUAGUAUUUAGUAA, the “pre-steady-state target cleavage rate” value stood at 0.169 ± 0.018.

For the sequence UCCUGGAACAGCAUGCAUAGUAUAUAGUUA, the “pre-steady-state target cleavage rate” value is 0.247 ± 0.025.

UCCUGGUACAGCUUGCAUAGUAUCUAGUUA: the “pre-steady-state target cleavage rate” value came to 0.156 ± 0.029.

Consider UCCUGCUACAGCUUGGAUAGUAUUUAGUAA, for which the “pre-steady-state target cleavage rate” value came to 0.214 ± 0.032.

UCCUGGAGCAGCUUGCAUAGUAUUUAGUUA: the “pre-steady-state target cleavage rate” value is 0.333 ± 0.021.

Take UCCUGGUACCGCUUGCAUAGUAUUUAGUUA: the “pre-steady-state target cleavage rate” value came to 0.293 ± 0.037.

Turning to UCCUGGAUGUCGAUGCAUAGUAUUUAGUAA, the “pre-steady-state target cleavage rate” value came to 0.108 ± 0.015.

As for UCCUCCUACACGAUGCAUAGUAUUUAGUAA, the “pre-steady-state target cleavage rate” value stood at 0.194 ± 0.026.

Turning to UCCUGCUACAGCCUUGCAUAGUAUUUAGUUA, the “pre-steady-state target cleavage rate” value was determined as 0.308 ± 0.025.

Regarding UCCUCCAACAGCUUGCAUAGUAUUAAGUUA, the “pre-steady-state target cleavage rate” value is 0.135 ± 0.021.

Consider UCCUGGAUCAGCUUGCAUAGUGUUUAGUUA, for which the “pre-steady-state target cleavage rate” value was 0.2 ± 0.018.

For the sequence UCCUGGUACAGCUUGCAUAGUAUUUAGUCA, the “pre-steady-state target cleavage rate” value was found to be 0.159 ± 0.032.

Take UCCUCCUACACCUUGCAUAGUAUAUAGUUA: the “pre-steady-state target cleavage rate” value was found to be 0.199 ± 0.028.

Consider UCCUCCAACAGCUUGCAUAGUAUUUAGAUA, for which the “pre-steady-state target cleavage rate” value worked out at 0.192 ± 0.034.

Take UCCUCCUACAGCUUCCAAAGUAUUUAGUUA: the “pre-steady-state target cleavage rate” value amounted to 0.13 ± 0.019.

“UCCUGGUACAGCUUGCAUAGUAUUUAGUUA [g2:g24:cont:t1A]”: the “pre-steady-state target cleavage rate” value was 0.277 ± 0.018.

Still in this test, the particulars now being: auxiliary factor: none (no GTSF1).
With UCCUGGUACAGCUUGCAUAGUAUUUACGUUA, the “pre-steady-state target cleavage rate” value is 0.00544 ± 0.0036.

Regarding UCCUGGAACAGCUAGCAUAGUAUUAAGUUA, the “pre-steady-state target cleavage rate” value was 0.00356 ± 0.0025.

As to UCCUGGAUCACUUGCAUAGUAUUUAGUUA, the “pre-steady-state target cleavage rate” value is 0.0066 ± 0.0022.

As to “UCCUGGUACAGCUUGCAUAGUAUUUAGUUC [g2:g24:cont:t1C]”, the “pre-steady-state target cleavage rate” value came out at 0.0117 ± 0.0049.

Regarding UCCUCACUACAGCUUGCAUAGUAUUUAGUUA, the “pre-steady-state target cleavage rate” value amounted to 0.00971 ± 0.0027.

Turning to UCCUGGAUGAGCUUGCAUCGUAUUUAGUUA, the “pre-steady-state target cleavage rate” value was 0.00554 ± 0.0025.

Consider UCCUACUACAGCUUGCAUAGUAUUUAGUUA, for which the “pre-steady-state target cleavage rate” value came out at 0.00883 ± 0.0027.

Consider UCCUGGAUCAGGUUGCAUAGUAUUUAGUUA, for which the “pre-steady-state target cleavage rate” value was determined as 0.00807 ± 0.0024.

As to UCCUGGAUCAGGCUUGCAUAGUAUUUAGUUA, the “pre-steady-state target cleavage rate” value is 0.0107 ± 0.0028.

As for UCCUCCUACAGCUUCGAUAGUAUUUAGUUA, the “pre-steady-state target cleavage rate” value is 0.00534 ± 0.0022.

For UCCUGGAUGUGCUUGCCUAGUAUUUAGUUA, the “pre-steady-state target cleavage rate” value was 0.012 ± 0.003.

In the case of UCCUCCUACAGCUAGCAUAGUAUUAAGUUA, the “pre-steady-state target cleavage rate” value was found to be 0.0038 ± 0.0018.

On to UCCUGGUACAGCUUACAUAGUAUUUAGUUA, for which the “pre-steady-state target cleavage rate” value was 0.00894 ± 0.0027.

As to UCCUGGAUGACCUUGCAUAGUAUUUAGUUA, the “pre-steady-state target cleavage rate” value worked out at 0.0057 ± 0.0024.

Turning to UCCUGGAUCAGCUUACAUAGUAUUUAGUUA, the “pre-steady-state target cleavage rate” value was 0.00805 ± 0.0023.

As to UCCUCGUACAGCUUGCAUAGUAUUUAGUAA, the “pre-steady-state target cleavage rate” value is 0.00621 ± 0.0022.

For UCCUCCUACAGCUUGGAAAGUAUUUAGUUA, the “pre-steady-state target cleavage rate” value amounted to 0.00715 ± 0.0023.

On to UCCUCCAAGAGCUUGCAUAGUAUUUAGUUA, for which the “pre-steady-state target cleavage rate” value was 0.007 ± 0.0024.

Turning to UCCUCCUACAGCUUGCCAUAGUAUUUAGUUA, the “pre-steady-state target cleavage rate” value worked out at 0.00264 ± 0.0026.

Consider UCCUGCAACAGCUUGCAUAGUAAUUAGUUA, for which the “pre-steady-state target cleavage rate” value amounted to 0.00709 ± 0.0027.

On to UCCUGCUACCAGCUUGCAUAGUAUUUAGUUA, for which the “pre-steady-state target cleavage rate” value was found to be 0.0115 ± 0.0033.

With UCCUGCUACAGCUUGCAUAGUAUCUUAGUUA, the “pre-steady-state target cleavage rate” value turned out to be 0.00985 ± 0.0022.

With UCCUCCUACAGCUUGCCUAGUAUUUAGUUA, the “pre-steady-state target cleavage rate” value worked out at 0.00736 ± 0.002.

Turning to UCCUGGUAGAGCUUGCAUAGUAUUUAGUAA, the “pre-steady-state target cleavage rate” value amounted to 0.0096 ± 0.0028.

For UCCUCCAUGAGCUUGCAUAGUAUUUAGUAA, the “pre-steady-state target cleavage rate” value worked out at 0.00406 ± 0.0021.

As for UCCUGGAACAGCAUGCAUAGUAUAUAGUUA, the “pre-steady-state target cleavage rate” value amounted to 0.0058 ± 0.0025.

For UCCUGGUACAGCUUGCAUAGUAUCUAGUUA, the “pre-steady-state target cleavage rate” value came out at 0.00431 ± 0.0025.

With UCCUGCUACAGCUUGGAUAGUAUUUAGUAA, the “pre-steady-state target cleavage rate” value worked out at 0.00334 ± 0.0025.

On to UCCUGGAGCAGCUUGCAUAGUAUUUAGUUA, for which the “pre-steady-state target cleavage rate” value came out at 0.0118 ± 0.0032.

UCCUGGUACCGCUUGCAUAGUAUUUAGUUA: the “pre-steady-state target cleavage rate” value is 0.0123 ± 0.0052.

For the sequence UCCUGGAUGUCGAUGCAUAGUAUUUAGUAA, the “pre-steady-state target cleavage rate” value is 0.00268 ± 0.0024.

For the sequence UCCUCCUACACGAUGCAUAGUAUUUAGUAA, the “pre-steady-state target cleavage rate” value stood at 0.00362 ± 0.0022.

For UCCUGCUACAGCCUUGCAUAGUAUUUAGUUA, the “pre-steady-state target cleavage rate” value was 0.00822 ± 0.0026.

Turning to UCCUCCAACAGCUUGCAUAGUAUUAAGUUA, the “pre-steady-state target cleavage rate” value came out at 0.0033 ± 0.0024.

In the case of UCCUGGAUCAGCUUGCAUAGUGUUUAGUUA, the “pre-steady-state target cleavage rate” value was 0.00361 ± 0.003.

With UCCUGGUACAGCUUGCAUAGUAUUUAGUCA, the “pre-steady-state target cleavage rate” value was 0.00633 ± 0.0029.

For UCCUCCUACACCUUGCAUAGUAUAUAGUUA, the “pre-steady-state target cleavage rate” value was found to be 0.00295 ± 0.0027.

For the sequence UCCUCCAACAGCUUGCAUAGUAUUUAGAUA, the “pre-steady-state target cleavage rate” value came out at 0.00442 ± 0.0025.

For UCCUCCUACAGCUUCCAAAGUAUUUAGUUA, the “pre-steady-state target cleavage rate” value was 0.0037 ± 0.0022.

On to “UCCUGGUACAGCUUGCAUAGUAUUUAGUUA [g2:g24:cont:t1A]”, for which the “pre-steady-state target cleavage rate” value was found to be 0.0215 ± 0.0056.
